Compounds with a hit are over-represented: about 10% of the library has one in this group of screens.
12-hLO inh = inhibitors of human 12-lipoxygenase (ALOX12); 0.12% of 150,000 active; purified 12-hLO, xylenol orange hydroperoxide absorbance; Potency, µM (series often up to 57.1 µM), without a hit: top-dose activity change, negative = inhibition, actives largely listed as inhibitors; active means well fitted inhibition curve with a large enough effect; inconclusive means small, poorly fitted or top-dose-only effect; further: potency means the concentration at half of the fitted maximal effect; nearly all actives have a fitted effect of over 55% in size
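Purified human 12hLO (150 nM), preincubated 15 min with compound, then 40 uM arachidonic acid for 30 min, room temperature, Hepes pH 7.0 with 0.01% Triton X-100. Hydroperoxide detected by ferrous iron/xylenol orange; 573/405 nm absorbance ratio gives reaction progress.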
PNC assembly inh = perinucleolar compartment assembly inhibition; activity change (PNC), negative = inhibition, % at 10 µM; 3.1% of 140,000 active; PC3M PTB-GFP, PNC prevalence imaging, 16 h; stronger effect = lower value;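 active means readout at or below -70, meaning at least 70% loss of cells showing the perinucleolar compartment, a nuclear body marking cancer cells; inconclusive means readout between -30 and a set limit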;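 further: plate controls were DMSO wells for no effect and camptothecin positive control wells for full effect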
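Read-out is percentage of cells bearing a perinucleolar compartment, from automated 20x imaging of fixed, Hoechst-stained PC3M PTB-GFP cells. Cells were seeded 4 h, then exposed 16 h to compound (23 nl of library stock) in duplicate plates.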
ALDH1A1 inh = blocks purified human ALDH1A1 activity | Purified ALDH1A1, NADH fluorescence, propionaldehyde substrate | Potency, µM (doses to about 75.3 µM), without a hit: at the top dose activity, negative = inhibition, usual class: inhibitors | P00352 | AID 1030 | 7.3% of 220,000 active;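 further: potency means the concentration at half of the fitted maximal effect; plate controls were no enzyme wells and a reference inhibitor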
Target sequence (P00352 whole entry, looked up): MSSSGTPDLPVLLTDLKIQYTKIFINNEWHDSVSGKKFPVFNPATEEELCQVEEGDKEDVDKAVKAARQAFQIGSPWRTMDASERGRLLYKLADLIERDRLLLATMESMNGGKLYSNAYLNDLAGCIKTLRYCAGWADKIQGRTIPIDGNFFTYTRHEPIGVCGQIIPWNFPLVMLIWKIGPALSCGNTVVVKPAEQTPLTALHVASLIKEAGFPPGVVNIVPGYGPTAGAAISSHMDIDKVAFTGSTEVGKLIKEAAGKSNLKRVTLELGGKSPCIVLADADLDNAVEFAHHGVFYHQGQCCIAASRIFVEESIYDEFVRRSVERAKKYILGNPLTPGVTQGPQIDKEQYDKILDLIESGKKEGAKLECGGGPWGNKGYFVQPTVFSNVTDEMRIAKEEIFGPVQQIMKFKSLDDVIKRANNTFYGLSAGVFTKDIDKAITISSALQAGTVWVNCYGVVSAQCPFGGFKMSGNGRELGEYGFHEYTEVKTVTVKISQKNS
HPGD inh = blocks human HPGD enzyme activity; P15428; purified HPGD, NADH fluorescence kinetic, PGE2 substrate; Potency, µM, inactives show top-dose activity change, negative = inhibition, usual class: inhibitors; 4.3% of 150,000 active; further: potency means the concentration at half of the fitted maximal effect
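20 nM HPGD preincubated 15 min at room temperature with compound in 50 mM Tris-HCl pH 8, 0.01% Tween 20. Started with 1 mM NAD+ and 30 uM prostaglandin E2; NADH fluorescence (360/450 nm) read 5 times over 30-s intervals, last minus first.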
Lamin A splicing = modulators of lamin A splicing; HeLa LMNA splicing GFP/RFP minigene ratio, 48 h; Potency, µM (titrated, usually from 46.1 µM), without a hit: at the highest dose ratio change, negative = inhibition, actives largely listed as inhibitors; 0.01% of 200,000 active; AID 1487; active means well fitted inhibition curve with a large enough effect in the signal ratio, with a control signal flat, not every such curve was filed as active; inconclusive means small, poorly fitted or top-dose-only effect, or effect the other way, or a change in a side signal; the % refers to the signal ratio; further: potency means the concentration at half of the fitted maximal effect
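Read-out is the ratio of GFP to DsRed2 object intensity, acquired by 488 nm laser-scanning cytometry on HeLa lamin A-EGFP minigene reporter cells. Compound incubation 48 hrs at 37 °C in Opti-MEM with 2% FBS; DMSO 0.5% final.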
An asterisk follows results filed as active; [ ] = dose if it differs, or a comment. Unless noted, the call rests on the fitted dose curve; in most records, active means well fitted inhibition curve with a large enough effect (not every such curve was filed as active); inconclusive means small, poorly fitted or top-dose-only effect, or another doubt; inactive means no such curve, though single readings can be large or run the other way. Unless noted, on the % scale 0 is the no-effect control and ±100 the full control effect.

How did Cc1ccsc1/C=C1\SC(=S)N(CC2CCCO2)C1=O (centres undefined) do in these assays?
ALDH1A1 inh: 1µM*; Lamin A splicing: inconclusive

What do the screens show for `CCOc1cc(CNc2ncn[nH]2)ccc1OCC(=O)NC(C)(C)C`?
ALDH1A1 inh: 6%; Lamin A splicing: inconclusive

What do the screens show for `O=[N+]([O-])c1cc(/C=N/N/C(=N/c2ccccn2)c2ccccn2)ccc1O`?
ALDH1A1 inh: -5%; Lamin A splicing: inconclusive

What do the screens show for `COC(=O)c1ccc(NC(=O)CSc2nc(=O)[nH]c3c2CCCC3)cc1`?
Lamin A splicing: 8%[46 µM]

How did Cc1[nH]c2ccccc2c1CCNC(=O)c1c(N)no[n+]1[O-] do in these assays?
ALDH1A1 inh: 3%; Lamin A splicing: -3%[9.22 µM]

What do the screens show for `CCC(=O)N(Cc1ccco1)c1nc(-c2cc(OC)ccc2OC)cs1`?
12-hLO inh: -1%; PNC assembly inh: -100*; ALDH1A1 inh: -1%; HPGD inh: -14%; Lamin A splicing: 0%

How did CCOc1cc(N2CCOCC2)c(OCC)cc1NC(C)C(=O)N1CCC(C)CC1 (centres undefined) do in these assays?
12-hLO inh: -19%; PNC assembly inh: inconclusive; ALDH1A1 inh: 11µM*; Lamin A splicing: -12%

How did COc1ccc2[nH]cc(CCNc3ccnc(-c4ccccc4C(F)(F)F)n3)c2c1 do in these assays?
ALDH1A1 inh: 8%; Lamin A splicing: inconclusive

What do the screens show for `CCN(CC)C1CCS(=O)(=O)C1` (centres undefined)?
ALDH1A1 inh: 13%

What do the screens show for `COc1cc(C(c2c(C)[nH][nH]c2=O)c2c(C)[nH][nH]c2=O)ccc1OC(C)C`?
12-hLO inh: -4%; PNC assembly inh: -80*; ALDH1A1 inh: 14µM*; HPGD inh: inconclusive; Lamin A splicing: -2%

How did S=c1[nH]nc(CCSCc2ccccc2)n1-c1ccccc1 do in these assays?
ALDH1A1 inh: 35µM*; Lamin A splicing: inconclusive

How did Cc1ccccc1NC(=O)c1ccc(CN(c2ccccc2)S(=O)(=O)c2ccccc2)cc1 do in these assays?
12-hLO inh: 0%; PNC assembly inh: -134*; ALDH1A1 inh: 33%; HPGD inh: -25%; Lamin A splicing: inconclusive

How did O=C(c1cnc(N2CCOCC2)c2ccccc12)N1CCN(c2ccc(F)cc2)CC1 do in these assays?
Lamin A splicing: 11%[46 µM]

Results for COc1ccc(CNC(=O)CCCn2c(=O)c3cccn3c3ccc(F)cc32)cc1OC ?
Lamin A splicing: -17%[46 µM]

Results for O=C(NCCc1ccccc1)C(=O)Nc1nccs1 ?
12-hLO inh: -2%; PNC assembly inh: inconclusive; ALDH1A1 inh: -1%; HPGD inh: -8%; Lamin A splicing: -5%

How did CCCSc1nc2c(c(=O)[nH]1)C(c1ccc(F)cc1F)CC(=O)N2 (centres undefined) do in these assays?
Lamin A splicing: 10%[46 µM]

How did COc1ccc(OC)c(C(=O)COC(=O)C2CC3CCCC(C2)C3=O)c1 (centres undefined) do in these assays?
12-hLO inh: 0%; PNC assembly inh: inconclusive; ALDH1A1 inh: 7.1µM*; HPGD inh: -24%; Lamin A splicing: 3%

Results for O=C(CSc1nnc2[nH]c(=O)cc(-c3ccccc3)n12)Nc1cc(C(F)(F)F)ccc1Cl ?
Lamin A splicing: -25%[46 µM]

How did O=S(=O)(c1ccccc1)N1CCC2(CCN(C(c3ccccc3)c3ccccc3)CC2)CC1 do in these assays?
12-hLO inh: -2%; ALDH1A1 inh: 16%; HPGD inh: 1%

Results for COc1cc(C(=O)Oc2ccc3c(OC)c4ccoc4nc3c2OC)cc(OC)c1OC ?
ALDH1A1 inh: 4%; HPGD inh: -9%

How did O=[N+]([O-])c1ccc(/C=N/NC(=S)Nc2ccccc2)o1 do in these assays?
12-hLO inh: -4%; PNC assembly inh: 126; ALDH1A1 inh: 2%; HPGD inh: 25µM*; Lamin A splicing: -7%
